Measurements reported in PubChem BioAssay (NCI).
About 79,000 compounds went through this panel and 15% of them were active in at least one assay; those are over-represented in the sample as a whole. Calls of active or inactive are those of the source. Rule as the data show it: active = growth inhibition above about 70%; inactive = the rest.

Key:
[1] = NCI Yeast Anticancer Drug Screen. Data for the rad50 strain (AID 155);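 also: 0% = growth of vehicle-only cultures of the same strain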; settings: S. cerevisiae rad50 strain growth inhibition; at 50.0 µM; hits give high values
Method in brief: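 Compounds were tested on a yeast strain with an engineered DNA damage repair alteration; the reported value is growth inhibition normalised to vehicle treatment.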

[2] = NCI Yeast Anticancer Drug Screen. Data for the mec2-1 strain (AID 157); settings: S. cerevisiae mec2-1 strain, at 50.0 µM, hits give high values
Method in brief: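 Using mec2-1 yeast: add compound, measure growth, express inhibition versus vehicle-treated cultures.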

[3] = NCI Yeast Anticancer Drug Screen. Data for the sgs1 mgt1 strain (AID 161);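 also: 0% = growth of cultures given vehicle only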; settings: S. cerevisiae sgs1 mgt1 strain, at 50.0 µM, hits give high values
Method in brief: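 Compounds are added to genetically altered yeast, and growth is compared with cultures given vehicle alone to give percent inhibition.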

[4] = NCI Yeast Anticancer Drug Screen. Data for the cln2 rad14 strain (AID 165);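 also: 0% = growth equal to vehicle treated cultures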; settings: S. cerevisiae cln2 rad14 strain, at 50.0 µM, hits give high values
Method in brief: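 Yeast strain cln2 rad14, bearing defects in cell cycle control and DNA repair, serves as the test system; values reflect growth inhibition compared with vehicle.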

[5] = NCI Yeast Anticancer Drug Screen. Data for the bub3 strain (AID 167); settings: S. cerevisiae bub3 mutant strain, at 50.0 µM, hits give high values
Method in brief: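 Growth of a checkpoint-deficient yeast mutant is measured after compound exposure. Values represent inhibition relative to vehicle.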

[6] = NCI Yeast Anticancer Drug Screen. Data for the mlh1 rad18 strain (AID 175); settings: S. cerevisiae mlh1 rad18 strain growth inhibition; at 50.0 µM; hits give high values
Method in brief: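 Steps: expose repair-defective yeast to compound; measure growth; express inhibition against vehicle-treated controls.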

Measured: growth inhibition

Cc1ccnc(SCC(=O)O)n1
inactive: [1] -4.35% | [2] -1.9% | [3] 5.45% | [4] 12.9% | [5] 10.6% | [6] 4.95%

OCC1OC(n2cc[nH]c2=S)C(O)C1O (stereo unspecified)
inactive: [1] 8.5% | [2] 7.6% | [3] -2.6% | [4] 4.45% | [5] 10.2% | [6] -12.7%

O=C(O)c1cc(Cl)ccc1-c1ccc(Cl)cc1C(=O)Nc1ccc2c(c1)Cc1ccccc1-2
active: [1] 91.3% | [2] 89.7% | [3] 94.6% | [4] 87.8% | [5] 85.3% | [6] 94.9%

BrCCCCOc1ccccc1
inactive: [1] 3.5% | [2] 2.65% | [3] -11.3% | [4] -4.25% | [5] -2.7% | [6] 2.7%

CN(C)CCCN1CCC2(CCC(C(C)(C)C)CC2)CC1
inactive: [1] 40% | [2] -16.1% | [3] -0.3% | [4] -19.1% | [5] -31.2% | [6] 49.8%

Cc1cn(C2CC(O)C(CO)O2)c(=O)nc1N1CCCCCCC1 (stereo unspecified)
inactive: [1] -6.85% | [2] -4.8% | [3] -11.3% | [4] -12.3% | [5] 4.85% | [6] 0.3%

C=C(c1ccc(OC)cc1)c1cc(C(C)(C)C)c(O)c(C(C)(C)C)c1
inactive: [1] -4.45% | [2] -1.75% | [3] -17.9% | [4] 51.8% | [5] -4.65% | [6] 0.35%

CC(C)=CC(=O)OC1C2C(C)C(=O)OC2C(O)C(C)C2C=CC(=O)C21C (stereo unspecified)
inactive: [1] 3.15% | [2] -3.6% | [3] 9.6% | [4] 16.9% | [5] 11.1% | [6] 8.2%

CCN(CC)C(=O)COc1ccc(Cl)cc1
inactive: [1] 2.05% | [2] -7.75% | [3] -5.55% | [4] -41.7% | [5] -26.6% | [6] -20.7%

COc1ccc(CC(CN)P(=O)(O)O)cc1 (stereo unspecified)
inactive: [1] 29.3% | [2] 4.2% | [3] 8.5% | [4] 4.45% | [5] 15.1% | [6] 4%

CC1(C)COC(=O)OC1
inactive: [1] 17.8% | [2] 11.5% | [3] 16.4% | [4] 12.8% | [5] 14.8% | [6] 16.9%

CNc1nc(Cl)nc2c1nc(SC)n2-c1ccccc1
inactive: [1] 7.15% | [2] -17.8% | [3] 4.2% | [4] -13.2% | [5] 18.2% | [6] 17.4%

COc1c2ccoc2nc2c(O)c3c(c(CC=C(C)C)c12)OCO3
inactive: [1] -6.65% | [2] -7% | [3] -4.7% | [4] 16.2% | [5] -4.9% | [6] -2.95%

Cc1c2oc3c(C)ccc(C(=O)NCCN4CCOCC4)c3nc-2c(C(=O)NCCN2CCOCC2)c(N)c1=O
inactive: [1] -8.1% | [2] 29.6% | [3] 37.5% | [4] -26.5% | [5] 38.9% | [6] 15.8%

COC(=O)C(/C(=N/NC(=O)c1ccncc1)C(=O)Nc1ccccc1OC)c1nc2ccc(Cl)cc2[nH]c1=O (stereo unspecified)
inactive: [1] 5.8% | [2] -6% | [3] -11% | [4] -38% | [5] -17.7% | [6] 11.4%

O=C(O)c1cc(N2C(=O)c3ccc4c5ccc6c7c(ccc(c8ccc(c3c48)C2=O)c75)C(=O)N(c2ccc(O)c(C(=O)O)c2)C6=O)ccc1O
inactive: [1] -8.4% | [2] 10% | [3] 3.2% | [4] 34% | [5] 1.65% | [6] 26.3%

c1ccc(N=C(c2ccccc2)c2ccccc2)cc1
inactive: [1] 9.25% | [2] -6.65% | [3] -6.05% | [4] -6.65% | [5] -7.65% | [6] 26.3%

O=C(O)CCc1ccc(NC(=O)CCl)cc1
inactive: [1] 4.05% | [2] 14.6% | [3] 17.3% | [4] 8.35% | [5] 5.45% | [6] 14.7%

CCN(CC)c1ccc(CO)cc1
inactive: [1] 7.65% | [2] 4.8% | [3] -22.8% | [4] -9.85% | [5] -1.05% | [6] -13.2%

C=C(C)COC(CCC)OCC(=C)C
inactive: [1] 6.85% | [2] 8.1% | [3] -8.45% | [4] 8.85% | [5] -2.3% | [6] 21.1%

O=C(CCCCCCCCC(=O)OCCCn1cc(C(=O)NC(=O)OCc2ccccc2)c(=O)[nH]c1=O)OCCCn1cc(C(=O)NC(=O)OCc2ccccc2)c(=O)[nH]c1=O
inactive: [1] -28.6% | [2] -41.7% | [3] -25.6% | [4] 1.7% | [5] -24.2% | [6] -36.8%

CCCCCCCCCCCCNc1ncnc2c1cnn2C
inactive: [1] -9.1% | [2] -14.4% | [3] -1.25% | [4] -47.2% | [5] 23.9% | [6] -25.2%

N#CSC1CCCCC1SC#N (stereo unspecified)
inactive: [1] 11.3% | [2] 5.8% | [3] 7.35% | [4] -13.7% | [5] -2.55% | [6] 5.6%

CCOC(=O)C(=O)Nc1cccc(NC(=O)C(=O)OCC)n1
inactive: [1] 2.5% | [2] -21.6% | [3] -19.1% | [4] 4.4% | [5] -13.8% | [6] -6.05%

CC(C)CCNCCCCCCl
inactive: [1] 62.5% | [2] 37.3% | [3] 36.7% | [4] 36.6% | [5] 26.8% | [6] 67.1%

Cc1nc(N)sc1N=Nc1ccc(Br)cc1Br
inactive: [2] 68.8% | [4] 63.1% | [5] 46.9%
active: [1] 85.2% | [3] 86.8% | [6] 76.4%

C=C(C)C1CCC2(CO)C(O)CC3(C)C(CCC4C5(C)CCC(O)C(C)(C)C5CCC43C)C12 (stereo unspecified)
inactive: [1] 14.5% | [2] 7.45% | [3] -8.75% | [4] 2.95% | [5] 15.6% | [6] -6.6%

O=C(Nc1cccc2c(NC(=O)N3CCCCC3)cccc12)N1CCCCC1
inactive: [1] -16.2% | [2] -26.2% | [3] 1.25% | [4] 4.1% | [5] 9.55% | [6] 2.8%

COc1ccccc1NC(=O)/C(=C/C1CC(=O)NC1=S)C(C)=O (stereo unspecified)
inactive: [1] -18.6% | [2] -9.4% | [3] -18.6% | [4] 15.5% | [5] 12% | [6] -7.4%

COc1ccc2c(c1)c1cc(OC)ccc1n2CCCCOc1ccc(-c2c3ccccc3c(-c3ccc(OCCCCn4c5ccc(OC)cc5c5cc(OC)ccc54)cc3)c3ccccc23)cc1
inactive: [1] 29.1% | [2] 1.85% | [3] -1.1% | [4] 23.9% | [5] 7.9% | [6] 29.6%

CCCCCCCCCCCCCCCCCCCCCCC
inactive: [1] -30.4% | [2] -15.1% | [3] -21.9% | [4] 4.8% | [5] -17.2% | [6] -18.4%

COC(=O)CC1C2C=CN(C(=O)OC)N(C(=O)OC)C21 (stereo unspecified)
inactive: [1] -3.3% | [2] 4.25% | [3] 6.35% | [4] 10.8% | [5] 5.7% | [6] 3.9%

Cc1c(-c2ccc3c(c2)COC3)sc(N)c1C#N
inactive: [1] 4.7% | [2] -4.3% | [3] 27.2% | [4] 24.3% | [5] 47.8% | [6] -5.4%

CC(=O)Cc1nc(N)nc(Nc2ccc(Cl)c(Cl)c2)n1
inactive: [1] -8.9% | [2] 13.7% | [3] -10.1% | [4] -11.3% | [5] -13% | [6] -20.5%

O=[N+]([O-])c1cccc(/C=C/COc2ccccc2)c1
inactive: [1] -1.35% | [2] -10.4% | [3] -10.8% | [4] -48.7% | [5] 10.6% | [6] -18.9%

Cc1ccccc1-n1c(=O)sc2c(=O)n(-c3ccccc3)c(=S)[nH]c21
inactive: [1] -11.2% | [2] -23.4% | [3] 6.9% | [4] 6.2% | [5] 0.6% | [6] -18.9%

O=c1cc(-c2ccccc2)c2ccccc2[nH]1
inactive: [1] 2.15% | [2] -6.8% | [3] -12.5% | [4] 15.9% | [5] -27.1% | [6] -1%

COc1cccc(Cc2c3cc(OC)ccc3cc[n+]2C)c1
inactive: [1] 33.3% | [2] 10.8% | [3] 34.2% | [4] 27.7% | [5] 59% | [6] 52.7%

N#Cc1ccccc1C#N
inactive: [1] -0.8% | [2] -5% | [3] -7.7% | [4] -13.9% | [5] -4.7% | [6] -0.4%

COC(=O)c1sc(C(=O)OC)c2c1CSC2
inactive: [1] -6% | [2] 5.35% | [3] -18.4% | [4] 2.55% | [5] -8% | [6] 13.2%

COc1cc2c(c(OC)c1OC)CCC1(C)C(=O)NN=C21 (stereo unspecified)
inactive: [1] -18.1% | [2] 11.1% | [3] 23.5% | [4] -1.55% | [5] 13.7% | [6] 3.9%
